Screening data deposited in PubChem BioAssay by several laboratories.
Rows were chosen to be rich in hits. Some 3.7% of all compounds tested hit in one or more screens of this group.
BJeLR lethal: MLPCN primary cell-based screen for lethality selective to Ras in HRASV12 cells. BJeLR (HRASV12) viability, CellTiter-Glo ATP luminescence, 48 h. inhibition, % (test concentration not listed). 300,000 tested, 0.17% active. AID 1554, 2009; in the data active = inhibition above about 50%; inconclusive = no clear call, values can overlap the other calls
Autofluor counter: counter-screen for toxin protease inhibitors: compound fluorescence. compound autofluorescence counterscreen, microsphere flow cytometry; active compounds read high. fluorescence intensity (no concentration beside the values). 360,000 tested, 3.1% active. AID 624483; in the data active = fluorescence intensity above about 16000; inconclusive = no clear call, values can overlap the other calls
Vc quorum ag: inducers of Vibrio cholerae quorum light production without autoinducers, primary screen, BH1578 luxS cqsA deficient, single point | V. cholerae BH1578 lux reporter, luminescence, 6 h | activation, % at 18.7 µM | 350,000 tested, 0.16% active | AID 588436, 2011; in the data active = activation mostly above about 9.7%, no sharp cut-off; inconclusive = no clear call, values can overlap the other calls; inactive = mostly below about 3.7%
BoNT-F LC inh: BoNT/F light chain protease inhibitors, primary screen, biochemical, flow cytometry, MLPCN library; Multiplex microsphere protease cleavage assay; 360,000 tested, 0.22% active; inhibition, % at 10 µM; Botulinum neurotoxin type F light chain protease (Clostridium botulinum); in the data active = inhibition above about 35%, passing the limit was not always enough; inconclusive = no clear call, values can overlap the other calls
BoNT A protease: BoNT/A light chain protease inhibitors, primary screen, biochemical, flow cytometry, MLPCN library; Botulinum neurotoxin type A light chain protease (Clostridium botulinum A str. ATCC 3502); multiplex microsphere protease substrate cleavage; inhibition, % at 10 µM; 360,000 tested, 0.17% active; AID 588499, 2011
Anthrax LF inh2: Bacillus anthracis LF protease inhibitors, primary screen, biochemical, multiplex microsphere, MLPCN library; Lethal factor (Bacillus anthracis), P15917; multiplex microsphere protease cleavage assay; inhibition, % at 10 µM; 360,000 tested, 0.12% active; AID 588501, 2011
Target sequence (P15917 whole entry, looked up): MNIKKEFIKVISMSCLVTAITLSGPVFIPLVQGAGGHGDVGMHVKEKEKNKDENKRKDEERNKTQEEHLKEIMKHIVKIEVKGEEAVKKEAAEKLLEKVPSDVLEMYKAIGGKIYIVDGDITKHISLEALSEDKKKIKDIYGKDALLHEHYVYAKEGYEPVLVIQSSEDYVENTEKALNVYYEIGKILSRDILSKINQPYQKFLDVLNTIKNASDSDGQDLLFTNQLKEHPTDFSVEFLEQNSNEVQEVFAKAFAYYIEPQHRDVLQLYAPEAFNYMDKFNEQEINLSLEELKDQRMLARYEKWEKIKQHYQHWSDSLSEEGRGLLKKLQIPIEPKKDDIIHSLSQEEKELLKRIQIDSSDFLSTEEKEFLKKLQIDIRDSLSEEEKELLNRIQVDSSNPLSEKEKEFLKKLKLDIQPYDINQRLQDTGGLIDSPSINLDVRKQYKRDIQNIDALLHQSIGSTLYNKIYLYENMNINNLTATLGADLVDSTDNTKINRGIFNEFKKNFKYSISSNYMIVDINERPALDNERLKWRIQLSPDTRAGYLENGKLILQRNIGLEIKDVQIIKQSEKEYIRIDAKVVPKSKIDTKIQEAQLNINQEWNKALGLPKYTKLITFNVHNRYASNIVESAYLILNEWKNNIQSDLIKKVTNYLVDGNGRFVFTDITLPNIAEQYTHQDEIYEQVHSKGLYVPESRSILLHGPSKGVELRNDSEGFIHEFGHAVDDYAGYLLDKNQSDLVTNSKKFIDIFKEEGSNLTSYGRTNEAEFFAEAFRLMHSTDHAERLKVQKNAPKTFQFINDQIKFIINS
Of the large screens only hits and unclear results are named; the others gave an inactive call. Rule as the data show it, unless noted: active = inhibition above about 30%; inconclusive = no clear call, values can overlap the other calls; inactive = below that.

Cc1ccc(S(=O)(=O)N2C[C@@H](C)[C@]3(C2)[C@H](O)[C@H](OC(=O)Nc2cccs2)C[C@H]2C(=O)N(c4ccccc4)C(=O)[C@H]23)cc1	none (no result: BJeLR lethal)
CC1CCCCC1n1c(=S)[nH]c2ccccc2c1=O (stereo not drawn)	Autofluor counter 23138
CN(C(=O)COC(=O)c1ccc(Cl)c(N)c1)c1ccccc1	none
Cc1ccc(S(=O)(=O)N2CCOCC2)cc1C(=O)Nc1c(C)n(C)n(-c2ccccc2)c1=O	Autofluor counter 22630, BoNT A protease inconclusive
CCOC(=O)C1(C)CCCN(C(=O)c2cccc(OC(F)(F)F)c2)C1 (stereo not drawn)	none (no result: BJeLR lethal)
Cc1c(C(=O)NCc2cccc(C(F)(F)F)c2)sc(=O)n1Cc1ccc(C(=O)N(C)C)cc1	none (no result: BJeLR lethal)
Cc1ccc(-c2nnn(CC(=O)N(CC3CCCO3)C(C(=O)NC3CCCC3)c3ccc(O)cc3)n2)o1 (stereo not drawn)	none
Clc1ccc(C2=Nn3c(nnc3-c3n[nH]c4c3CCC4)SC2)cc1	none
COc1ccc(CNS(=O)(=O)c2ccc(C)cc2)cc1	none
O=C(NCCCO)C12CC3CC(CC(C3)C1)C2	none
Cn1c(=O)oc2cc(S(=O)(=O)Nc3ccc4c(c3)OCCO4)ccc21	Autofluor counter 21945, BoNT A protease inconclusive
Cc1c(NS(=O)(=O)N2CCCC2)c(=O)n(-c2ccccc2)n1C	Autofluor counter 22285
CN(C(=O)Cc1noc2ccccc12)c1ccccc1	none
CCOC(=O)c1ccc(O)c(-n2cc3c(c2-c2ccccc2)c(=O)n(C)c(=O)n3C)c1	none (no result: BJeLR lethal, Vc quorum ag)
CC(C)C#Cc1cnc2c(c1)C(=O)N([C@@H](C)CO)C[C@@H](C)[C@H](CN(C)Cc1cccc(F)c1)O2	none (no result: BJeLR lethal)
CCN(c1cccc(C)c1)S(=O)(=O)c1cccc(C(=O)O)c1	Autofluor counter 23200
Cc1csc(CN(C)C(=O)CC2C(=O)NCCN2Cc2ccccc2C)n1 (stereo not drawn)	none (no result: BJeLR lethal)
CC(=O)NCCNc1nc2cc(-c3ccc4c(ccn4C)c3)sc2c(=O)n1C	none (no result: BJeLR lethal)
O=C(NCCc1ccccc1)C(c1cccs1)N(C(=O)c1csnn1)C1CC1 (stereo not drawn)	Autofluor counter 20245, BoNT A protease inconclusive
COc1ccc(CNC(=O)c2cc3c(=O)n4ccccc4nc3n(Cc3cccnc3)c2=N)cc1	none
O=c1c(-c2ccccc2)cocc1-c1ccccc1	none (no result: BJeLR lethal)
CC(C)[C@H](NC(=O)c1ccc(Cl)cc1)C(=O)Nc1cccc(S(=O)(=O)N2CCOCC2)c1	none (no result: BJeLR lethal)
CC1C(=NO)C(C)C(c2ccccc2)NC1c1ccccc1 (stereo not drawn)	Autofluor counter 22855, BoNT A protease inconclusive
O=C(CCCn1c(SCC(=O)Nc2ccccc2C(F)(F)F)nc2ccccc2c1=O)NCC1CCCO1 (stereo not drawn)	none
CC1(C(=O)NS(=O)(=O)c2ccc3ccccc3c2)CCN1C(=O)Cc1ccc(-c2ccccc2)cc1 (stereo not drawn)	none (no result: BJeLR lethal)
CCCCNCc1cc(Br)c(OCC(=O)N2CCOCC2)c(OC)c1	Autofluor counter 16518
COCCCNCCOCCSc1ccc(Cl)cc1	none
O=C(Nc1ccccc1C(=O)NCc1ccco1)c1ccco1	Autofluor counter 17328
c1nc2sc3c(c2c2nnnn12)CCCC3	none
CN(C)C(=O)N1CCCC(C(=O)NCCc2ccccc2)C1 (stereo not drawn)	Autofluor counter 24323
CCN(CC)c1ccc(C=Nc2ccccc2C)c(O)c1	BoNT A protease 50.8, Anthrax LF inh2 33.5
C(=N\n1cnnc1)/c1ccc2c(c1)OCCO2	none
CC(=O)OCc1c(C(F)(F)F)nn(C)c1Oc1ccccc1	Autofluor counter 17428
COc1ccc(N=Nc2ccc(O)c3ncccc23)cc1	none
O=S(=O)(c1cccc2cccnc12)N1CCOCC1	Autofluor counter 23370
c1ccc(Cc2nn3c(COc4ccccc4)nnc3s2)cc1	Autofluor counter 24302
O=C(O)c1cccc(S(=O)(=O)Nc2ccc3c(c2)OCO3)c1	Autofluor counter 21051, BoNT A protease inconclusive
CC(C)COC(=O)CCn1[nH]c(=O)c2ccccc2c1=O	Autofluor counter 22405, BoNT A protease inconclusive
COc1ccccc1N(C(=O)CCl)c1cn(C(C)=O)c2ccccc12	BJeLR lethal 65
O=C1C(=O)N(CC(=O)N2CCCC2)c2ccccc21	none
CSCCC(NC(=O)OCc1ccccc1)NC(=O)OCc1ccccc1	none (no result: BJeLR lethal, Vc quorum ag)
COc1cccc(NC(=O)Nc2ccc3c(c2)N(C)C(=O)CS3)c1	none
COc1cccc(C(=O)NNC2=CC(=O)CC(C)(C)C2)c1	Autofluor counter 20933
